Rows were chosen to be rich in hits. Some 22% of all compounds tested hit in one or more screens of this group.
CYP2C9 activ: CYP2C9 (human) activation | P11712 | recombinant CYP2C9, luciferin-H conversion, luminescence; stronger effect = higher value; factor 1 = untreated enzyme, 0 = blocked | activation factor at 5 µM | 96,000 tested, 1.4% active;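 active means activation factor of 2 or more for CYP2C9 at a 5 µM dose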
Target sequence (P11712 whole entry, looked up): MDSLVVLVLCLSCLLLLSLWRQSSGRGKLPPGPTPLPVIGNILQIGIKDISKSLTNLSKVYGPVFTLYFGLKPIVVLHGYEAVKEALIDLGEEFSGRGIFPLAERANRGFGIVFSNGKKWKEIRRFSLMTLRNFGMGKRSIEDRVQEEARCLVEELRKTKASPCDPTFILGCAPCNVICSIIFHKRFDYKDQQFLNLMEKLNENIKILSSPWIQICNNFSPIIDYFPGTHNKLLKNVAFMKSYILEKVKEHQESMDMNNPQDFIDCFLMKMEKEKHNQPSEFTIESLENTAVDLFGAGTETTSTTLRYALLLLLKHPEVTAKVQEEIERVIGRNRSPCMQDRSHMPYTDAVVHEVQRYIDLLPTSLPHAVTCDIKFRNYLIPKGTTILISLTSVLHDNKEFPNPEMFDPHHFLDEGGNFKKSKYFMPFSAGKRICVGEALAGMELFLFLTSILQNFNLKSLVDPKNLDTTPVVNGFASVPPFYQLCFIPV
CYP2C9 inh: inhibitors of human CYP2C9 | P11712 | inhibition, % at 5 µM | 96,000 tested, 20% active | CYP2C9 Supersomes, luciferin-H conversion, luminescence;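 active means blocking of liver enzyme CYP2C9 beyond about 50% at 5 µM, limit read from the data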
Measles CPE: protection of cells from measles virus | Measles virus-infected cells, CPE protection, absorbance | protection (pct of control), % at 4 µM | 140,000 tested, 1.5% active; in the data active means protection mostly above about 24%, no sharp cut-off; inactive means mostly below about 26%
CYP2C19 inhib: blocks human cytochrome P450 2C19; CYP2C19 Supersomes, luciferin-H EGE luminescence, 30 min; 96,000 tested, 21% active; inhibition, % at 5 µM; P33261;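 active means CYP2C19 inhibition above a set limit at 5 µM in the primary screen, cut at about 50% in these data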
CYP2C19 act: activators of human cytochrome P450 2C19; P33261; activation factor at 5 µM; recombinant CYP2C19, luciferin-H EGE luminescence; stronger effect = higher value; 0 = fully inhibited enzyme, 1 = untreated enzyme; 96,000 tested, under 10 active;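 active means activation factor of at least 2 at 5 µM in the primary screen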
Of the large screens only hits and unclear results are named; the others gave an inactive call.

CN(C)c1ccnc(-n2cccc2/C=N/OCc2ccc(F)cc2Cl)c1C#N	CYP2C9 inh 96, CYP2C19 inhib 98
Cc1[nH]c2ccc(-c3nnc(SCC(=O)c4ccccc4F)o3)cc2c1C	CYP2C9 inh 78, CYP2C19 inhib 57
CN=C1SC(CC(=O)Nc2cccc(C(F)(F)F)c2)C(=O)N1C (configuration not stated)	CYP2C9 activ 3.9
CCOCCCNC(=O)c1ccc(N(C)S(=O)(=O)c2ccc(OC)cc2)cc1	CYP2C9 inh 78
Cc1ccc2c(c1)c(C)c(C)n2CC(O)Cn1nc(C)cc1C (configuration not stated)	CYP2C9 inh 77, CYP2C19 inhib 97
COc1cc(NC(=O)c2cccs2)cc(OC)c1	none
COc1cccc(NC(=O)c2cccs2)c1	CYP2C19 inhib 54
COCCN(C(=S)Nc1ccccc1C)C(C)c1cccnc1 (configuration not stated)	none (no result: CYP2C9 activ, CYP2C9 inh, CYP2C19 inhib, CYP2C19 act)
CCCCCCSC1=C(C#N)C(c2ccc(C)o2)CC(=O)N1 (configuration not stated)	none
O=C(c1ccccc1)N1CC(COc2ccccc2)OC(c2ccco2)O1 (configuration not stated)	CYP2C19 inhib 88.3
NC(=O)c1cc(-c2ccccc2)sc1NC(=O)CN1CCCCC1	none (no result: CYP2C9 activ, CYP2C9 inh, CYP2C19 inhib, CYP2C19 act)
Cc1cc(NC(=O)CSc2c(C)[nH]c3ccccc23)no1	CYP2C19 inhib 65.7
CCN(C(=O)Nc1ccccc1)c1ccccc1	none (no result: CYP2C9 activ, CYP2C9 inh, CYP2C19 inhib, CYP2C19 act)
OC(c1ccc2c(c1)OCO2)c1nccc2ccccc12 (configuration not stated)	CYP2C19 inhib 95
Cc1ccc(NC(=O)c2ccc(CNS(=O)(=O)c3cccc(C(F)(F)F)c3)cc2)cc1	none
COC(=O)[C@H](Cc1ccccc1)NC(=O)Nc1ccc(C)cc1	CYP2C19 inhib 66
CC(=O)Nc1ccc(S(=O)(=O)n2cnc3cc(C)c(C)cc32)cc1	CYP2C9 inh 78, CYP2C19 inhib 100
CC1(C)CC(OC(=O)c2ccccc2)CC(C)(C)N1	none
O=C(CCCn1c(=S)[nH]c2cc3c(cc2c1=O)OCO3)N1CCN(c2ccccn2)CC1	none
CCOC(=O)C(C(=O)Nc1nc2ccccc2s1)C1CCCCC1 (configuration not stated)	CYP2C9 inh 92
O=C(NC1CCN(Cc2ccccc2)CC1)C1CCN(S(=O)(=O)c2cccc3cccnc23)CC1	CYP2C9 activ 2.9 (no result: Measles CPE)
O=c1c2ccccc2[nH]c(=S)n1Cc1cccnc1	CYP2C19 inhib 82
C=CCN(C(=O)Nc1ccc(F)cc1)C1CC(=O)N(c2ccc(OC)cc2)C1=O (configuration not stated)	none
C=Cc1cccc(NC(=O)COc2ccccc2)c1	CYP2C19 inhib 87
S=c1[nH]cc(-c2ccccc2)n1-c1ccccc1Cl	none (no result: CYP2C9 activ, CYP2C9 inh, CYP2C19 inhib, CYP2C19 act)
c1ccc2c(c1)nc1n2C2(N3CCOCC3)CCCC2C1N1CCOCC1 (configuration not stated)	CYP2C9 inh 99 (no result: Measles CPE)
Cc1cc(S(=O)(=O)N(Cc2ccc(C(C)C)cc2)CC2CCCO2)ccc1-n1cnnn1 (configuration not stated)	CYP2C9 inh 53
CSc1nc(-c2ccc(Cl)cc2)nn1C(=O)c1ccco1	Measles CPE 51.6
COCCN1C=C(C(=O)OC)C(c2cc(Br)c(OC)c(OC)c2)C(C(=O)OC)=C1	CYP2C9 inh 91.3
COc1cccc(S(=O)(=O)N2CCN(c3ccccc3F)CC2)c1	CYP2C9 inh 67, Measles CPE 34, CYP2C19 inhib 74
C1=Nc2c(Nc3ccccc3)ncnc2Oc2ccccc21	CYP2C9 inh 62, CYP2C19 inhib 54
CC(C)Nc1nc(NC(C)C)nc(NS(=O)(=O)c2ccc(N)cc2)n1	Measles CPE 30.5 (no result: CYP2C9 activ, CYP2C9 inh, CYP2C19 inhib, CYP2C19 act)
Cc1ccc(NC(=O)/C=C/c2ccc([N+](=O)[O-])s2)c(C)c1	none (no result: CYP2C9 activ, CYP2C9 inh, CYP2C19 inhib, CYP2C19 act)
COc1ccccc1C(=O)Nc1ccc2c(c1)OCCO2	CYP2C9 activ 2.1
CSC1=Nc2sc3c(c2C2=NCCN12)CCCC3	none (no result: Measles CPE)
CCC(C)C(NC(=O)C1CCC(C)CC1)C(=O)Nc1cc(OC)ccc1OC (configuration not stated)	CYP2C9 inh 69
CCOC(=O)c1cc(-c2ccccc2)sc1NC(=O)C(C)N1C(=O)NC(C)(c2ccc(Cl)cc2)C1=O (configuration not stated)	none
Cc1cc(C(=O)Nc2cccc(/C=C/C(=O)O)c2)c(C)o1	none
Cc1cc(Cl)ccc1OCC(=O)N1CCCN(C(=O)COc2ccc(Cl)cc2C)CC1	none (no result: CYP2C9 activ, CYP2C9 inh, CYP2C19 inhib, CYP2C19 act)
CSCCC(C(=O)NCc1cccs1)N1C(=O)c2ccccc2C1=O (configuration not stated)	none
Cn1cc(C(=O)c2ccc(Cl)cc2Cl)cc1C(=O)N/N=C(\N)COc1ccccc1	none
O=C(CSCc1ccccc1)N1CCN(c2ccccc2)CC1	none (no result: CYP2C9 activ, CYP2C9 inh, CYP2C19 inhib, CYP2C19 act)
O=C(c1cn[nH]c1)c1cc(F)ccc1O	Measles CPE 42
CCC(C)NC(=O)C1(C)CCC(=O)N1Cc1ccccc1OC (configuration not stated)	none
Cc1cc(Cl)c(S(=O)(=O)N2CCN(c3ccc(F)cc3)CC2)cc1OCC(=O)NC1CCCCC1	CYP2C9 inh 96, CYP2C19 inhib 83
Cc1ccc(-c2nc3ccccc3s2)cc1S(=O)(=O)N1CCCC1	CYP2C9 inh 93, CYP2C19 inhib 69
CCN(CC)S(=O)(=O)c1ccc(Oc2ccc(S(=O)(=O)N(CC)CC)cc2)cc1	CYP2C9 inh 87, CYP2C19 inhib 67
C=C(Cl)COc1ccc2c(C)cc(=O)oc2c1	none (no result: CYP2C9 activ, CYP2C9 inh, CYP2C19 inhib, CYP2C19 act)
COC(=O)c1ccc(OCC(=O)c2ccccc2OC)cc1	CYP2C19 inhib 90
O=C(CS(=O)c1cccc(Cl)c1)Nc1ccccc1Cl (configuration not stated)	CYP2C9 activ 2.6, CYP2C19 inhib 60
CC1CC1C(=O)OCc1cc(=O)n2cc(Br)ccc2n1 (configuration not stated)	CYP2C19 inhib 63.2
COc1cccc(N2C(=O)C3CCCN3C2c2ccc(Cl)cc2)c1 (configuration not stated)	CYP2C9 inh 50, CYP2C19 inhib 69
CCC(=O)Nc1ccc(OC)cc1OC	none
CC(C)NC(=O)NS(=O)(=O)c1cnccc1N1CCCCC1	none (no result: CYP2C9 activ, CYP2C9 inh, CYP2C19 inhib, CYP2C19 act)
COc1ccc(-n2nnc3c(SCC(=O)Nc4ccc5c(c4)OCCO5)ncnc32)cc1	none
O=C(Nc1ccccc1)Nc1cc(S(=O)(=O)N2CCOCC2)ccc1N1CCCC1	none (no result: CYP2C9 activ, CYP2C9 inh, CYP2C19 inhib, CYP2C19 act)
Cc1ccc(C)c(N(CC(=O)N/N=C/c2ccc(-c3ccc([N+](=O)[O-])cc3)o2)S(=O)(=O)c2ccccc2)c1	CYP2C9 inh 60.7
O=C(NN1C(=O)c2ccc3c4c(ccc(c24)C1=O)CC3)c1ccc(Br)cc1	CYP2C9 activ 3.5
CN(Cc1ccccc1)Cc1nc2c(c(=O)n(C)c(=O)n2C)n1CCCc1ccccc1	CYP2C9 inh 94, CYP2C19 inhib 83
O=C(O)Cn1c(-c2cscn2)nc2ccccc21	none
